Results on one sequence are retold here after article PMC7862700, “An all-to-all approach to the identification of sequence-specific readers for epigenetic DNA modifications on cytosine”.

Assay in all cases: DAPPL (digital affinity profiling via proximity ligation, sequencing); 10 mM Tris-HCl pH 7.5, 50 mM NaCl, 1 mM DTT, 4% glycerol, room temperature, 30 min; GST-TFs on glutathione beads, 16-mer random dsDNA library, 0.1% formaldehyde crosslink after washing; high values mean tight binding
In one assay the target is T1, FEV (Homo sapiens, UniProt Q99581 1-238).
T1 sequence: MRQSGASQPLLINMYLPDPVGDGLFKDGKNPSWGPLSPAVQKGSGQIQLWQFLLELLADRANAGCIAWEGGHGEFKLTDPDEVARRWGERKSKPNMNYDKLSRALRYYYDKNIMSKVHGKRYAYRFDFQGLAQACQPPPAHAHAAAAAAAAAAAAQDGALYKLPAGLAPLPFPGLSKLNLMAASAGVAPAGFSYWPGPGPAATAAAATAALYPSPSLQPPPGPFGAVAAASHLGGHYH
The conditions noted are these: protein: recombinant; tags: N-terminal GST; dsDNA, one strand shown. In outline: (§1)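 Human transcription factors were made in yeast as GST fusions, captured on glutathione beads and barcoded with DNA. With a tag-only sample included, the pool was incubated with 200 nmole of a random double-stranded 16-mer DNA library in Tris/NaCl/DTT/glycerol buffer at room temperature for 30 min, then crosslinked with 0.1% formaldehyde after washing, ligated by proximity, amplified and sequenced. For binding signal, each hexamer's read frequency for a factor is divided by its frequency for the tag-only sample.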

Another assay addresses ETV5 (Homo sapiens, UniProt P41161 1-510). The conditions noted are these: protein: recombinant; tags: N-terminal GST; dsDNA, one strand shown. In outline: as §1
A further assay concerns the target HSF1 (Homo sapiens, UniProt Q00613 1-529). The conditions noted are these: protein: recombinant; tags: N-terminal GST; chain copies: 3; dsDNA, one strand shown. In outline:
as §1

The next assay concerns the target T2, SPIC (Homo sapiens, UniProt Q8N5J4 1-248).
T2 sequence: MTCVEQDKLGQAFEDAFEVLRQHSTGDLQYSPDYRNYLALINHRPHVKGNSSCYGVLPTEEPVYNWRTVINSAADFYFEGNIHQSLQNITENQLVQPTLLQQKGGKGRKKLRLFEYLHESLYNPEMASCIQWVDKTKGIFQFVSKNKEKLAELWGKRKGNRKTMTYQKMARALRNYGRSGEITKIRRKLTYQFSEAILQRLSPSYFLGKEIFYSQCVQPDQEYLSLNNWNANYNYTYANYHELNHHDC
The conditions noted are these: protein: recombinant; tags: N-terminal GST; dsDNA, one strand shown. In outline: as §1

In the next assay the target is ELF4 (Homo sapiens, UniProt Q99607 1-663). The conditions noted are these: protein: recombinant; tags: N-terminal GST; dsDNA, one strand shown. In outline: as §1
ELF4, sequence (Q99607 whole entry): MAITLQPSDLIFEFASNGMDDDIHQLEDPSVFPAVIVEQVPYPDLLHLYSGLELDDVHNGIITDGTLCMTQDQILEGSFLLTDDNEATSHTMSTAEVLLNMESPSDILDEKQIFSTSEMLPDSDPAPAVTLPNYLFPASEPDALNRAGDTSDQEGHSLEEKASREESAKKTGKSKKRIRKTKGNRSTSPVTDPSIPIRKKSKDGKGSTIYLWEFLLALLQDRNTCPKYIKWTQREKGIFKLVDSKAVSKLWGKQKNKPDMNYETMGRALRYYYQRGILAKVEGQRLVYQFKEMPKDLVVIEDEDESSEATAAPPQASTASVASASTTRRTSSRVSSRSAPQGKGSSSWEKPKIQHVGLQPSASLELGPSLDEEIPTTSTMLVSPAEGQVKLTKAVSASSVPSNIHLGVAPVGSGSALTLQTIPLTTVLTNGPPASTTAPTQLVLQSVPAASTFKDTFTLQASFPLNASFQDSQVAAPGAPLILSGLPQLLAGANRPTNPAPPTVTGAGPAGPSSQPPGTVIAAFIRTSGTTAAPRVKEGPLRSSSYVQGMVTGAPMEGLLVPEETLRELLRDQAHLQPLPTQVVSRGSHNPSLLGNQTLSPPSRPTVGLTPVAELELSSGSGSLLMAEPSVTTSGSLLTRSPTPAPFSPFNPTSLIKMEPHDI
A further assay addresses T3, ELK4 (Homo sapiens, UniProt P28324-2 1-405).
T3 sequence: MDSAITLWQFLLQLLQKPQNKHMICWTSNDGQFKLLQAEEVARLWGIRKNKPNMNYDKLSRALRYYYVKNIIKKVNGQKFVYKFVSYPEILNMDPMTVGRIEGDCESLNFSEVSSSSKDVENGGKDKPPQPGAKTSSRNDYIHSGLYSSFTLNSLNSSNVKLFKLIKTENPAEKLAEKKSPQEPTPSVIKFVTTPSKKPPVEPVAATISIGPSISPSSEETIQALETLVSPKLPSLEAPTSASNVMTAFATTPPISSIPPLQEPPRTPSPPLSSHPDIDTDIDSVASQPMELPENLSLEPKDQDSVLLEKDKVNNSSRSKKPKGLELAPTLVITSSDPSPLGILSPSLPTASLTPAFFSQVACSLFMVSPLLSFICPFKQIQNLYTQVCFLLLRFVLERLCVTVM
The conditions noted are these: protein: recombinant; tags: N-terminal GST; dsDNA, one strand shown. In outline: as §1

The next assay has as its target T4, ETV2 (Homo sapiens, UniProt O00321 1-342).
T4 sequence: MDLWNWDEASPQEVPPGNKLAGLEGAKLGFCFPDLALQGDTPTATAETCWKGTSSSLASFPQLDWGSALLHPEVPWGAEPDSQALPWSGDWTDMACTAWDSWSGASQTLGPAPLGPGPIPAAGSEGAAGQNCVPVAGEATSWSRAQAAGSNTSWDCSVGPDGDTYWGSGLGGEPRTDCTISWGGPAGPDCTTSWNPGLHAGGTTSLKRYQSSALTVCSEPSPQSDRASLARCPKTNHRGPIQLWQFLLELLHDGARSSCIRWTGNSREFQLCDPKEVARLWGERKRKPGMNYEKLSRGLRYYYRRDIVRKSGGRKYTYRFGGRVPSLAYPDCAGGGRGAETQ
The conditions noted are these: protein: recombinant; tags: N-terminal GST; dsDNA, one strand shown. In outline: as §1

The next assay addresses T5, ELF3 (Homo sapiens, UniProt P78545 1-371).
T5 sequence: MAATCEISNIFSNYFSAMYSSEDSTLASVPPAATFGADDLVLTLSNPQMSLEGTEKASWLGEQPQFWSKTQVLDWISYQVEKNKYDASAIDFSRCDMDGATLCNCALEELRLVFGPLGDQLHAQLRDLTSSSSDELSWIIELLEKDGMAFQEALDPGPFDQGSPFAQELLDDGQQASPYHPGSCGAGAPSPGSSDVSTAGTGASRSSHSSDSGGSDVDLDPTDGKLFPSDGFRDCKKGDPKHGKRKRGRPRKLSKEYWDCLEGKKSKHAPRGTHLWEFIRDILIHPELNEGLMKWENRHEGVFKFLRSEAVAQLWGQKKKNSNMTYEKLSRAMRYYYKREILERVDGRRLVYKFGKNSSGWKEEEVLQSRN
The conditions noted are these: protein: recombinant; tags: N-terminal GST; dsDNA, one strand shown. In outline:
as §1

The next assay concerns the target CRX (Homo sapiens, UniProt O43186 1-299). The conditions noted are these: protein: recombinant; tags: N-terminal GST; dsDNA, one strand shown. In outline: as §1
The target in another assay is ETV1 (Homo sapiens, UniProt P50549 1-477). The conditions noted are these: protein: recombinant; tags: N-terminal GST; dsDNA, one strand shown. In outline:
as §1

The next assay has as its target T6, ERF (Homo sapiens, UniProt P50548 1-548).
T6 sequence: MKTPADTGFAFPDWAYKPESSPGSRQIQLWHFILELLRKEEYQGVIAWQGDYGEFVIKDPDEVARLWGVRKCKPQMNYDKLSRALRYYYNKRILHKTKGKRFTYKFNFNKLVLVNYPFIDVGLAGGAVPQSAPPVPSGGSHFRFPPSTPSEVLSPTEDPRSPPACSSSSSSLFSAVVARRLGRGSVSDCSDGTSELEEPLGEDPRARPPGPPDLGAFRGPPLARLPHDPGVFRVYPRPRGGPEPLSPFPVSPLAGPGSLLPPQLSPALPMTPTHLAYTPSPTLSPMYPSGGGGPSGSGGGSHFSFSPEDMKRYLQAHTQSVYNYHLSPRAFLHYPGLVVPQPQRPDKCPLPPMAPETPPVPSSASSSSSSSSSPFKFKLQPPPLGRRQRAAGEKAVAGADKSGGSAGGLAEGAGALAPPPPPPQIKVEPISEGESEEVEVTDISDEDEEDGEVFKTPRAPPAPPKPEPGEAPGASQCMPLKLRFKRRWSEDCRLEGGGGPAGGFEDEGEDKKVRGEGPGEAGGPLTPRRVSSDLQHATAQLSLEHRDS
The conditions noted are these: protein: recombinant; tags: N-terminal GST; dsDNA, one strand shown. In outline:
as §1

The target in another assay is T7, ETV3L (Homo sapiens, UniProt Q6ZN32 1-361).
T7 sequence: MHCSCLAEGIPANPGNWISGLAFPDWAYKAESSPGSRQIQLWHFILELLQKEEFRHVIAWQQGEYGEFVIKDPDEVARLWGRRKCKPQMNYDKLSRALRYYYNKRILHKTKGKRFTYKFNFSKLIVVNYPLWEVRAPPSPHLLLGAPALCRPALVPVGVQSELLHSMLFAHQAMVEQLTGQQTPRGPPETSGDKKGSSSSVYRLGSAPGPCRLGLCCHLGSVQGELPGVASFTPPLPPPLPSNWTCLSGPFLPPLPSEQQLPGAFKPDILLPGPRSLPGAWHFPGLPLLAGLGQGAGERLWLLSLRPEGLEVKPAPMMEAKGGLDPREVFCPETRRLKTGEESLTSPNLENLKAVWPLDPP
The conditions noted are these: protein: recombinant; tags: N-terminal GST; dsDNA, one strand shown. In outline: as §1

The target of another assay is T8, ETS2 (Homo sapiens, UniProt P15036 1-469).
T8 sequence: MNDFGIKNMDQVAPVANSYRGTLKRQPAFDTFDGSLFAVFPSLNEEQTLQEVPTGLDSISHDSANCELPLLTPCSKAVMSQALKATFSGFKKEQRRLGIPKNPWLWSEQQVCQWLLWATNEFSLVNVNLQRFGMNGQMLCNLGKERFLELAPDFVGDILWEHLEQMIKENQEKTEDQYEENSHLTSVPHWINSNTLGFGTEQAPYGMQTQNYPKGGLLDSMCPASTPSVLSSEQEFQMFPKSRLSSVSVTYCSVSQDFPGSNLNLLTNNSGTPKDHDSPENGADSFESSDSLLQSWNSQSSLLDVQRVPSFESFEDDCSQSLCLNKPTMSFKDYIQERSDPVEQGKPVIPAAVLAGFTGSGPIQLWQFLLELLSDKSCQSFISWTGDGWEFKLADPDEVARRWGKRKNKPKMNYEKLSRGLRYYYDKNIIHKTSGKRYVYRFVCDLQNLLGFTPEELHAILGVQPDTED
The conditions noted are these: protein: recombinant; tags: N-terminal GST; dsDNA, one strand shown. In outline:
as §1

The next assay deals with T9, SPDEF (Homo sapiens, UniProt O95238 1-335).
T9 sequence: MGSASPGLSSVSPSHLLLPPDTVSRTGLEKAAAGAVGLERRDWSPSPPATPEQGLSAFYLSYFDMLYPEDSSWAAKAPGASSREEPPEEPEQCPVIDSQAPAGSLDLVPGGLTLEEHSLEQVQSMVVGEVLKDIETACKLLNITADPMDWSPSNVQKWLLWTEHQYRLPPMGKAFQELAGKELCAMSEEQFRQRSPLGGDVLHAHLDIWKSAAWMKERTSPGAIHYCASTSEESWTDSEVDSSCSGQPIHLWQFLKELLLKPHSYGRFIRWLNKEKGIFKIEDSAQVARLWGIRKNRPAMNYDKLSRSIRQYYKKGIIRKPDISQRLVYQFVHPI
The conditions noted are these: protein: recombinant; tags: N-terminal GST; dsDNA, one strand shown. In outline:
as §1

In another assay the target is T10, ETV7 (Homo sapiens, UniProt Q9Y603 1-341).
T10 sequence: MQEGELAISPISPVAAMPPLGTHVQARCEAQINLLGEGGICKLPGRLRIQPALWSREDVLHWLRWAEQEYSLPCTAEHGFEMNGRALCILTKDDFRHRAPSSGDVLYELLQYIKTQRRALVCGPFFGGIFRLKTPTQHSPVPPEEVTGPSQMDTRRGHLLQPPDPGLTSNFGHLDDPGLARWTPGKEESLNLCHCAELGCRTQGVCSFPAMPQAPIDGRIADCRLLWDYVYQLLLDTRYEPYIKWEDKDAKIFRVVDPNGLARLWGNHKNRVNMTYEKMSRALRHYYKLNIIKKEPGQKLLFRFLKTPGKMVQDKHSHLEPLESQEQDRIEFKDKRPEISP
The conditions noted are these: protein: recombinant; tags: N-terminal GST; dsDNA, one strand shown. In outline:
as §1

The target in another assay is T11, ELF5 (Homo sapiens, UniProt Q9UKW6-2 1-255).
T11 sequence: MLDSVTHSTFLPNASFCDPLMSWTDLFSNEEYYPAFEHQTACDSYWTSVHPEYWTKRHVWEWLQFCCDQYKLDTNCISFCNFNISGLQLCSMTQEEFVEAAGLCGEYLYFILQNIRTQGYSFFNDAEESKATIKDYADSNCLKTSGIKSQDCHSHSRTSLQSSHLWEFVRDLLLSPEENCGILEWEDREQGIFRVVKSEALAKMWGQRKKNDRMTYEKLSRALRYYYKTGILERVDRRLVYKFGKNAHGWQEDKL
The conditions noted are these: protein: recombinant; tags: N-terminal GST; dsDNA, one strand shown. In outline: as §1

The target in a further assay is T12, ETV3 (Homo sapiens, UniProt P41162-2 1-143).
T12 sequence: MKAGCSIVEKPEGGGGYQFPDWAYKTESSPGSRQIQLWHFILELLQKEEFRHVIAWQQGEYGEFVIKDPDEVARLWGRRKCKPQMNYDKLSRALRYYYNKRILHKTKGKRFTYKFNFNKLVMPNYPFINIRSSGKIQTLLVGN
The conditions noted are these: protein: recombinant; tags: N-terminal GST; dsDNA, one strand shown. In outline: as §1

In the next assay the target is ETV6 (Homo sapiens, UniProt P41212 1-452). The conditions noted are these: protein: recombinant; tags: N-terminal GST; dsDNA, one strand shown. In outline:
as §1

ETV6, sequence (P41212 whole entry): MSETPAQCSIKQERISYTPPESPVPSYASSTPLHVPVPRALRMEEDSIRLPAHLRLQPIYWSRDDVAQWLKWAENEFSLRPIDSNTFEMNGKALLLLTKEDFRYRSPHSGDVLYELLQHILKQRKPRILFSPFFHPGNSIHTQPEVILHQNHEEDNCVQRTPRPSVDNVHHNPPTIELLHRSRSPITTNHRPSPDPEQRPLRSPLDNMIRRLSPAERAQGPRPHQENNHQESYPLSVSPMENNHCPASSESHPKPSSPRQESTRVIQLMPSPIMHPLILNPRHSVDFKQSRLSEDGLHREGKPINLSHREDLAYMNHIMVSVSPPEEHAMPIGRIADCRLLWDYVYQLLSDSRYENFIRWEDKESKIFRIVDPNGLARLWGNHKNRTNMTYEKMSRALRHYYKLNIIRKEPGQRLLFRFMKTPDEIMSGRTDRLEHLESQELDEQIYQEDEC
HSF1, sequence (Q00613 whole entry): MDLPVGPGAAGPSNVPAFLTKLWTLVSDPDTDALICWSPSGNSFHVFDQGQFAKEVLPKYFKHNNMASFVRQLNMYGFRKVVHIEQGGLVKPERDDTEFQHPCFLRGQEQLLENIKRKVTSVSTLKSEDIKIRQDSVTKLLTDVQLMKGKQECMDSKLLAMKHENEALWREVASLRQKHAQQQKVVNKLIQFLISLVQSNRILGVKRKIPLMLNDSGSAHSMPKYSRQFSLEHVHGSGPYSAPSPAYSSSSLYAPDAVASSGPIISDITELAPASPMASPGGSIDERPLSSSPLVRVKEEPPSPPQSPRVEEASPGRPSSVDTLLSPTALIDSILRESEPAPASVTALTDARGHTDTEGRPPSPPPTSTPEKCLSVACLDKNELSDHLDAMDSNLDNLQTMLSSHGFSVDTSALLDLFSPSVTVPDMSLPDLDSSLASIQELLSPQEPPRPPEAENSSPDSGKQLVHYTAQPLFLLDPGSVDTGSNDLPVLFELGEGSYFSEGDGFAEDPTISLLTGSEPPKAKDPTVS
ETV5, sequence (P41161 whole entry): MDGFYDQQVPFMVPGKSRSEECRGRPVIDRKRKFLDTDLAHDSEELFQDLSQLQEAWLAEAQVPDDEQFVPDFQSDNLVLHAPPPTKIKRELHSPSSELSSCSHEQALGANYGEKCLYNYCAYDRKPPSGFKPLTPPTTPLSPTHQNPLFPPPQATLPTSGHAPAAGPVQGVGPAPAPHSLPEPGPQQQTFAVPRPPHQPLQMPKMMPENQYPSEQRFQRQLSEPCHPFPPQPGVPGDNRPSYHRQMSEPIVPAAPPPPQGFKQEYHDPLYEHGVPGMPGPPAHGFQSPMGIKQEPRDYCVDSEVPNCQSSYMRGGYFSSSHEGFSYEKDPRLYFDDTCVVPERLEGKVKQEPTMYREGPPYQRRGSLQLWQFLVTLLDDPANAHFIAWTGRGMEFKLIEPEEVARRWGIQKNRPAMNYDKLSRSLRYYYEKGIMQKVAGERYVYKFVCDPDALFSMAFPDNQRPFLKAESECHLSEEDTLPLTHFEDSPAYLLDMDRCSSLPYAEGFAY
ETV1, sequence (P50549 whole entry): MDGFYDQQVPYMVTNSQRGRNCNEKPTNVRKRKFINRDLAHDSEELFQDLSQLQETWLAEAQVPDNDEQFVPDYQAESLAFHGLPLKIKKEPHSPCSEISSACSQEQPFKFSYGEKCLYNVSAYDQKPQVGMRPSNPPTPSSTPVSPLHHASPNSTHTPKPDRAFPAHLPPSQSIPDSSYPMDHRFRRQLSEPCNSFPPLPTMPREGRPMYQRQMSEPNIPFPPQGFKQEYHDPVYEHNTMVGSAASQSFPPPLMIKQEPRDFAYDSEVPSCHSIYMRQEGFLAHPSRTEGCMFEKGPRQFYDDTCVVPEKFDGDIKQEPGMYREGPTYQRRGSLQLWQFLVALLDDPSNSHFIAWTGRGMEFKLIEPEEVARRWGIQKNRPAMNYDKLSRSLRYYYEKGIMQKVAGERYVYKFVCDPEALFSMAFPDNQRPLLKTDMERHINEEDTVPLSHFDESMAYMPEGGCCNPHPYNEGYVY
CRX, sequence (O43186 whole entry): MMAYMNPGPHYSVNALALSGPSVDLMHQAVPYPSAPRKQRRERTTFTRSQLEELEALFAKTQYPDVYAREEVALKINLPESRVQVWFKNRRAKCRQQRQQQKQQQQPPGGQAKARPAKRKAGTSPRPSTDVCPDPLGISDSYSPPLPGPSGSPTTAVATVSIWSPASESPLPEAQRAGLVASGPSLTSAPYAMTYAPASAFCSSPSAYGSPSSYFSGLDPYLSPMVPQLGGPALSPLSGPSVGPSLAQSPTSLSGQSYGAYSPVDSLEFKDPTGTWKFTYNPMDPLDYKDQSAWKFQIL

For TAATTC, the binding signal with FEV was 1.36 fold enrichment (6-mer frequency, TF over GST control); in the assay with ETV5 it was 1.44 fold enrichment (6-mer frequency, TF over GST control); in the assay with HSF1, 2.33 fold enrichment (6-mer frequency, TF over GST control); with SPIC, 1.44 fold enrichment (6-mer frequency, TF over GST control); with ELF4, 1.48 fold enrichment (6-mer frequency, TF over GST control); with ELK4 it was 1.3 fold enrichment (6-mer frequency, TF over GST control). The binding signal with ETV2 is 1.51 fold enrichment (6-mer frequency, TF over GST control); with ELF3 it was 1.29 fold enrichment (6-mer frequency, TF over GST control); with CRX it was 3.05 fold enrichment (6-mer frequency, TF over GST control); with ETV1, 1.4 fold enrichment (6-mer frequency, TF over GST control); with ERF it was 1.29 fold enrichment (6-mer frequency, TF over GST control); in the assay with ETV3L, 1.38 fold enrichment (6-mer frequency, TF over GST control). The binding signal in the assay with ETS2 is 1.48 fold enrichment (6-mer frequency, TF over GST control); with SPDEF, 1.37 fold enrichment (6-mer frequency, TF over GST control); with ETV7 it was 1.38 fold enrichment (6-mer frequency, TF over GST control); with ELF5 it was 1.41 fold enrichment (6-mer frequency, TF over GST control); with ETV3 it was 1.51 fold enrichment (6-mer frequency, TF over GST control); in the assay with ETV6 it was 1.53 fold enrichment (6-mer frequency, TF over GST control).
